# Data as given in PubChem BioAssay.
# Experiment: anti-His antibody binders, primary screen, artefact control for SMM control protein annotation, biochemical, small-molecule microarray, 635 nm fluorescence (AID 1128);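 further: score merges feature fluorescence with signal-to-noise for each printed compound spot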
# Settings: anti-His Alexa647 antibody binding, higher = more signal
row,Compound,composite z-score
1,C=CC[C@H](OC(=O)Nc1ccc(SC)cc1)c1ccc(O)c2ccccc12,0.942
2,O=C1O[C@@H](c2ccccc2)[C@@H](c2ccccc2)N2[C@@H](c3ccc(OCCO)cc3)[C@]3(C(=O)Nc4ccc(C#CC5=CCCCC5)cc43)[C@@H](C(=O)NC[C@H](O)c3ccccc3)[C@H]12,2.25
3,O=C1O[C@H](c2ccccc2)[C@H](c2ccccc2)N2[C@H]1[C@@H](C(=O)O)[C@]1(C(=O)Nc3ccc(C#CCCO)cc31)[C@H]2c1ccccc1OCCO,0.84
4,CC(C)c1ccc(NN2C(C(O)c3ccc(C#N)cc3)C=CC3C(=O)N(c4ccccc4)C(=O)C32)cc1 (stereo unspecified),0.433
5,C[N+](C)(C)CCCC[C@@H]1NC(=O)[C@@H]2C[C@H](C(=O)NCCCCCCN)[C@H](c3cccc(OCCO)c3)N2C1=O,3.26
6,CC(C)[Si]1(C(C)C)OCc2cc(C3CC3)nc(-c3ccc(Oc4ccccc4)cc3)c21,-0.33
7,COCCOC(=O)N1C(=O)[C@@]2(c3cc(C#CC4(O)CCCCCC4)ccc31)[C@H](c1ccc(O)cc1)N1[C@H](c3ccccc3)[C@H](c3ccccc3)OC(=O)[C@H]1[C@@H]2C(=O)N1CCN(c2ncccn2)CC1,0.388
8,COC(=O)c1c(CC[C@@H](CO)NC(=O)N[C@@H](C)Cn2cc(-c3ccccn3)nn2)oc(C(C)=O)c1C(=O)OC,1.73
9,CCOC(=O)[C@@H]1CCCCN1C(=O)C(=O)OC,0.234
10,CN(C)c1ccc(C(O)C2C=CC3C(=O)NC(=O)C3N2Nc2ccccn2)cc1 (stereo unspecified),0.909
11,CC#CCO[Si](C#Cc1ccccc1)(C(C)C)C(C)C,-1.71
